The list is not random: actives were taken first. Their share in the collection is about 3.5%.
TEAD-YAP block: TEAD-YAP interaction inhibition; HEK-TIYL cells, TEAD-Gal4/YAP UAS-luciferase luminescence; inhibition, % at 9.12 µM; 640,000 compounds, 1.4% hits; AID 1259422; in the data active means inhibition above about 32%;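 further: 0% = median of test compound wells and 100% = reference inhibitor wells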
MITF primary: inhibitors of human MITF; O75030; AlphaScreen MITF homodimerization, bead proximity signal; inhibition, % at 2.6 µM; 650,000 compounds, 0.91% hits; AID 1259374; in the data active means inhibition above about 50%;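 further: 0% = vehicle wells with protein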
GPR151 ag: human GPR151 activation; 650,000 compounds, 1% hits; activation, % at 11.2 µM; Q8TDV0; PathHunter beta-arrestin GPR151 cells, luminescence; AID 1508602; in the data active means activation above about 4.9%;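 further: 0% = median of compound wells and 100% = cells with positive control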
FBW7 act: human FBW7 E3 ligase activation, primary screen; normalized activity (activation), % at 26.1 µM; AlphaScreen FBW7–phospho-cyclin E peptide binding, activator screen; AID 1259310; 650,000 compounds, 0.13% hits; Q969H0; in the data active means normalized activity above about 1.9%;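 further: purified mutant Fbw7 with reduced substrate affinity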
Target sequence (Q969H0 whole entry, looked up): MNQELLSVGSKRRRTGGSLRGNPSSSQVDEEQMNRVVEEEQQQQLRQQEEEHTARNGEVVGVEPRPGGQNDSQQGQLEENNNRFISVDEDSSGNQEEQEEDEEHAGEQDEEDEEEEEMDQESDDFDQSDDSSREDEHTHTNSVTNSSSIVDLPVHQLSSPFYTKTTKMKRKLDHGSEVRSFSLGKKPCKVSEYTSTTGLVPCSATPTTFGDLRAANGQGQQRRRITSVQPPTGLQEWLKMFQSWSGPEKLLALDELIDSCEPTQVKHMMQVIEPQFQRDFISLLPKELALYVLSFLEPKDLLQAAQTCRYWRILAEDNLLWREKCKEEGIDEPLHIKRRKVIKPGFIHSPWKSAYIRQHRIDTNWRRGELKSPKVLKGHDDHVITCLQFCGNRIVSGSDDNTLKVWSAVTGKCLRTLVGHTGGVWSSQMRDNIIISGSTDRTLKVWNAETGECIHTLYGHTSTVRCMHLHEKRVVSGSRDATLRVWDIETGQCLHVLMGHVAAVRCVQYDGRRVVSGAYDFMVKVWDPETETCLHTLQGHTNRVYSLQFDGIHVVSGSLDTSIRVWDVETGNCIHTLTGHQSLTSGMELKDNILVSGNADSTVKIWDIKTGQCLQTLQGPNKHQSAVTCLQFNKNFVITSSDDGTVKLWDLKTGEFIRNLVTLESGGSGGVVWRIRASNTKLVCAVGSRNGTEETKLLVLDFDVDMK
MITF confirm: confirmation of human MITF inhibitors; shares compounds with MITF primary; AlphaScreen MITF homodimerization, biotin/His-MITF beads; inhibition, % at 2.6 µM; 4,700 compounds, 16% hits; AID 1259372;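 active means inhibition above a cutoff derived from the DMSO control wells, cut at about 28% in these data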;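 further: 0% = MITF dimer wells with DMSO only; inhibitors lower the bead chemiluminescence by keeping MITF from dimerizing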
AS interf DR: AlphaScreen optical interference, dose response counter-screen; AlphaScreen optical interference counterscreen, cell-free; IC50, µM; AID 1259373; shares compounds with MITF primary; 480 compounds, 6% hits; call rule not given here
AS interf ctr: optically interferes with AlphaScreen signal. inhibition, % at 2.6 µM. shares compounds with MITF primary. 4,700 compounds, 7.6% hits. LysRS AlphaScreen counterscreen, signal interference, triplicate;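 active means inhibition above a cutoff derived from the DMSO control wells, cut at about 30% in these data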
An asterisk follows results filed as active; / = no result given.

SMILES	TEAD-YAP block	MITF primary	GPR151 ag	FBW7 act	MITF confirm	AS interf ctr	others
CCn1c2ccccc2c2cc(CN3CCN(Cc4ccccc4C(F)(F)F)CC3)ccc21	5	70*	-2	0	14	17
O=C(NCC1CCCO1)c1ccc2c(=O)n(Cc3cccc(Br)c3)c(=S)[nH]c2c1 (centres undefined)	-2	58*	1	0	1	-1
COCCNC(=O)/C(C#N)=C/c1c(Oc2cccc(C)c2C)nc2ccccn2c1=O	15	18	-1	0	/	/
Cc1cc(Cl)cc(C)c1OCCN1CCNCC1	0	55*	3	0	-4	-4
C(=NCc1cccnc1)c1ccc2c(c1)OCO2	11	12	-1	0	/	/
O=C(/C=C/c1ccco1)NC(=S)NNC(=O)c1ccccc1O	58*	61*	-1	-1	66*	-18	AS interf DR=>6.5
CCc1ccccc1S(=O)(=O)Cc1ccc(C(=O)NC2CCCC2)o1	8	14	3	1	/	/
COc1ccc(C=O)cc1OC(=O)c1ccccc1	5	-4	1	0	/	/
O=C(N/N=C/c1c[nH]c2ccccc12)c1cc(-c2ccccc2)n[nH]1	0	-10	1	0	/	/
CCOc1cc(CN2CCN(C3CCCCCC3)CC2)ccc1OC	-5	55*	0	0	-1	8
Cc1cccc(CN2CCN(C(=O)c3ccc(F)cc3)CC2)c1	6	68*	-1	1	17	11
COc1ccc(CN2CCN(CCCc3ccccc3)CC2)c(OC)c1	-2	74*	-1	0	7	15
C/C(=N\NC(=O)c1nnn(-c2nonc2N)c1-c1ccccc1)c1ccc(O)cc1	13	1	2	0	/	/
CN1CCC(NCc2ccc(F)cc2)CC1	-15	57*	3	0	-3	-3
O=[N+]([O-])c1cc2c(cc1CN1CCCCCC1)OCO2	5	52*	0	0	3	1
C1=CCC(CN2CCN(Cc3ccc4c(c3)OCO4)CC2)CC1 (centres undefined)	-2	66*	0	1	7	19
COc1ccc(-n2c(SCC#N)nnc2-c2cccs2)cc1	11	9	3	0	/	/
COc1cc(CN2CCN(C3CCC(c4ccccc4)CC3)CC2)cc(OC)c1OC (centres undefined)	4	69*	-1	0	6	-7
O=C(NNC(=O)c1cc(-c2ccco2)nc2ccccc12)NC1CCCCC1	3	87*	5	-1	91*	2	AS interf DR=>6.5
CCCc1nnc(NC(=O)NCN2C(=O)C3C4C=CC(C4)C3C2=O)s1 (centres undefined)	6	-7	2	0	/	/
O=C1C(Cl)=C(Nc2cccc(O)c2)C(=O)N1c1ccccc1Cl	3	16	0	0	/	/
CC(C)C(=O)NCc1ccc2[nH]c3c(c2c1)CCCC3	4	16	-2	0	/	/
Fc1ccc(CN2CCN(Cc3ccncc3)CC2)cc1	14	83*	-1	1	6	9
CCOC(=O)C1=C(c2ccccc2)N=c2s/c(=C\c3cccs3)c(=O)n2C1c1c(OC)ccc2ccccc12 (centres undefined)	-10	55*	-1	0	-9	-7
O=C(c1ccc(Cl)c([N+](=O)[O-])c1)N1CCN(c2ccccc2F)CC1	8	-6	0	0	/	/
SMILES	TEAD-YAP block	MITF primary	GPR151 ag	FBW7 act	MITF confirm	AS interf ctr	others
COc1ccc(C(=O)N/N=C(/C)CC(=O)Nc2ccccn2)cc1OC	-4	60*	1	1	4	13
Nc1nnc(SCC(=O)Nc2ccccc2Oc2ccccc2)s1	-5	-6	1	0	/	/
c1ccc(C(c2ccccc2)N2CCN(c3ncnc4c3cnn4-c3ccccc3)CC2)cc1	12	-12	1	0	/	/
CSc1ccccc1NC(=O)CC1Sc2ccc(C(F)(F)F)cc2NC1=O (centres undefined)	-4	56*	-1	0	-4	-6
NC(=O)c1[nH]ncc1Nc1nccc(-c2ccccc2)n1	-14	6	-1	0	/	/
c1ccc(-n2cnc3c(Nc4ccc5c(c4)OCO5)nc(Nc4ccncn4)nc32)cc1	-39	-3	0	0	/	/
CC1=NN(c2ccc3cccc(O)c3n2)C(=O)C1	7	90*	2	0	115*	101*
CC1=NNC(=O)C1CC(=O)N/N=C/c1c(Cl)cccc1Cl (centres undefined)	8	14	-1	1	/	/
